From ChEMBL document CHEMBL3988442, “University of Dundee, Small-Polar-MMV Screening Library” (2021)
Out of some 66,000 compounds screened, about 960 (1.5%) showed an effect of 50% or more. Shown is part of a subset that was picked to be rich in strong results.

System: Trypanosoma brucei
Assay: Trypanosoma brucei 72 hour study
Type: functional, organism-based
Design: scale not given: in the data most compounds retested in dose-response had high values

Compound	Percent Effect (30 µM, 30.03 µM)	Percent Effect (30.3 µM, […])
Cl.c1cnc2c(c1)cc([C@@H]1CCCO1)n2CCN1CCOCC1		-1.684%
CN(C)C(=O)COCC1CN(S(C)(=O)=O)Cc2ncn(C)c21.O=C(O)C(F)(F)F (stereo not given)		-29.75%
COc1cccc(-c2cc(NCCO)nc3[nH]ccc23)n1		-6.078%
CS(=O)(=O)N1C[C@H]2CCC[C@@]2(COc2ccccn2)C1.O=C(O)C(F)(F)F	-36.44%	
CC(C)CNc1cc(-c2c[nH]nc2C2CCN(C(=O)C3CC3)C2)ccn1 (stereo not given)		100.1%
O=C(Cc1cccc(F)c1)N1CCc2ncnc(NC3CC3)c2CC1.O=C(O)C(F)(F)F		-65.72%
CN(C)c1ccc(C(CNS(=O)(=O)c2cccs2)N2CCCC2)cc1 (stereo not given)	-11.49%	
Cc1cnn(CCC(=O)N2CCN(C(=O)C(C)C)[C@@H]3CS(=O)(=O)C[C@@H]32)c1	31%	
Cc1cccc(CN2C[C@@H]3CN(C(=O)c4ccco4)C[C@@H]3C2=O)n1.O=C(O)C(F)(F)F		-11.66%
COC(=O)c1ccc(N2CCN(C(=O)c3cnc(C)cn3)C(C)C2)cc1 (stereo not given)		8.397%
c1ccc(-c2nc3c(c(NCc4n[nH]c5c4CCC5)n2)CCNC3)cc1	50.77%	
CC(C)c1ncc(CN2CCC(CO)C2)cn1.O=C(O)CC(O)(CC(=O)O)C(=O)O (stereo not given)		-24.24%
CC(C)SCC(=O)NCc1cc2n(n1)CCCN(C1CCCCC1)C2	-6.203%	
CCc1ccc(CN2CCCCC2c2n[nH]cc2-c2cc(C)no2)cc1.Cl (stereo not given)		53.31%
CNC(=O)[C@@H]1CCO[C@@H]2CCN(Cc3ccsc3)C[C@H]21.O=C(O)C(F)(F)F		-300.6%
C1CCCN(CC2CCCN(Cc3noc(C4CC4)n3)C2)CC1 (stereo not given)		63.76%
COc1ccc2c(c1)nc1n2[C@@H](CNC(=O)c2cccnc2)COC1		-10.65%
Cc1nccn1CCCn1cncc1-c1ccc2c(c1)CC(C)N2C.Cl (stereo not given)		-10.42%
COCC(=O)NC[C@]12COC[C@H]1CN(Cc1ccc3c(c1)OCO3)C2.O=C(O)C(F)(F)F		5.113%
COc1ccc(C2Nc3cc(Cl)ccc3C3=NCCN32)cc1OC (stereo not given)	25.02%	
Cc1nc(O)cc(C2CCN(Cc3ccc(F)c(F)c3)C2)n1.O=C(O)CC(O)(CC(=O)O)C(=O)O (stereo not given)		13.84%
CCCOCCCNc1nccc(-c2cn(C)nc2C)n1	60.81%	
Cc1nc(-c2ccc(F)cc2)cc(C2CCNCC2)n1		-5.19%
Cc1ccc(CN2CCc3onc(C(=O)N4CCCC4)c3C2)o1.O=C(O)C(F)(F)F		0.525%
O=C(O)C(F)(F)F.O=C(O)C(F)(F)F.O=C1NC2(CCN(Cc3ccc(F)cc3)CC2)CC1c1ccncc1 (stereo not given)	28.32%	

Compound	Percent Effect (30 µM, 30.03 µM)	Percent Effect (30.3 µM, […])
COc1ccc(-c2ccc(C3CNCCO3)nc2)cc1.Cl (stereo not given)		-17.4%
Cc1nc(CN2CCCC(N(C)CC3CCCC3)C2)no1 (stereo not given)		-21.28%
Cc1cnn(C2CCCN(C(=O)Cc3c(C)nn(C)c3C)C2)c1 (stereo not given)		-16.8%
O=C(Nc1ccccn1)NC1CCN(c2ccccc2OC(F)F)C1 (stereo not given)	-33.53%	
O=C(Cn1c(=O)oc2ccccc21)NCC1(O)CCc2ccccc2C1 (stereo not given)	-11.94%	
COc1ccccc1CN1CCCCC1c1n[nH]cc1-c1cc(C)no1.Cl (stereo not given)		99.66%
Cl.Cn1ccnc1CNC(=O)c1cncc(C2CCNCC2)n1		-8.849%
COc1cccc(-c2nc(C)c(C(=O)NCCC(=O)O)s2)c1	-31.35%	
CN(C)CCN1CCCC12CCN(Cc1nccn1C)CC2.O=C(O)C(F)(F)F.O=C(O)C(F)(F)F.O=C(O)C(F)(F)F		-91.45%
CC(=O)N1CCC(CCc2ccnc(Nc3ccccn3)c2)CC1		18.19%
CCOCC1c2c(cnn2CC2CC2)CCN1Cc1nccs1.O=C(O)C(F)(F)F.O=C(O)C(F)(F)F (stereo not given)		-3.24%
Cc1cc(C)c(CNC(=O)NCc2ccc(F)cc2)c(=O)[nH]1		-10.32%
O=C(CC1CC1)N1CCC2(CC1)CN(c1ncc(F)cn1)CCO2		-27.29%
CCN(Cc1ccc(C(C)=O)cc1)CC1CCOCC1	98.5%	
CCN(CC)c1ccc(CNC(=O)N2CCC(C#N)CC2)cc1	36.77%	
Cc1cc(C)c(-n2cccn2)c(CN2CCOCC(CN(C)C)C2)c1 (stereo not given)		-14.72%
O=C(CCc1cccs1)N1CCc2[nH]nc(COc3ccccc3)c2C1	68.24%	
O=C(CCCn1ccnc1)NC1CCCN(c2ccccc2Cl)C1 (stereo not given)	-36.7%	
NCC(c1ccc(Cl)cc1)N1CCc2sccc2C1 (stereo not given)		100.3%
CC(C)(C)c1ccc(CN2C[C@H]3C[C@H](O)C[C@H]3C2)c(OCC(N)=O)c1		-6.506%
CN(CC1COc2ccccc2O1)C(=O)c1ccc(-c2cn[nH]c2)nc1 (stereo not given)	34.02%	
I.c1ccc(OCCNC2=NCCCN2)cc1	-0.004482%	
COCc1cccc(C(=O)N2C[C@H]3CC[C@@H]2CN(Cc2cscn2)C3)n1	-49.27%	
CN(CCO)CC1COCCN1C(=O)C1(c2cccs2)CCCC1.O=CO (stereo not given)		95.25%
Cc1occc1C(=O)N1CCC[C@]2(C[C@@H](OCc3ccccn3)CO2)C1.O=C(O)C(F)(F)F		-89.01%

Compound	Percent Effect (30 µM, 30.03 µM)	Percent Effect (30.3 µM, […])
Cc1cc(O)ccc1-c1cc(-c2cnn(C)c2C2CC2)c(C#N)c(N)n1		53.81%
CNc1cc(C)nc(N2C[C@@H](C(=O)O)[C@H](C3CC3)C2)n1	-4.016%	
O=C(O)C(F)(F)F.O=C(O)C(F)(F)F.O=C(O)CN1CCCC2(CCN2Cc2cccc(F)c2)C1 (stereo not given)		-49.81%
COc1cc(N2CCC3(CCN(Cc4cccnc4)C3=O)C2)ncn1 (stereo not given)		-84.3%
CCOc1ncccc1CNC(=O)NC1CCOc2ccccc21 (stereo not given)		-12.87%
CCN(CC)S(=O)(=O)c1ccc(CNC(=O)c2cc(C)on2)cc1		58.42%
CCSc1cncc(N2CCC(C(=O)NC(C)C(C)C)CC2)n1 (stereo not given)		8.608%
O=C(Cn1ccc2c(Cl)cccc21)N[C@@H](C(=O)O)c1ccccc1	60.67%	
O=C(O)C(F)(F)F.O=C(c1cnccn1)N1CCCC2(CCN(Cc3ccsc3)CC2)C1		-8.407%
Cn1cc(N2CC3(COCCN(Cc4nccs4)C3)OCC2=O)cn1.O=C(O)C(F)(F)F (stereo not given)	27.05%	
CN1CCc2c(C#N)c(NCc3cccnc3)n3cnnc3c2C1.Cl	-8.696%	
COCCNC(=O)[C@H]1CN(Cc2csc(C)n2)C[C@H]2OCC[C@@H]12.O=C(O)C(F)(F)F.O=C(O)C(F)(F)F	-11.19%	
Cc1ccsc1CN1CCC(n2cc(C(O)c3ccccc3)nn2)CC1 (stereo not given)		-15.95%
COc1ccc(NC(=O)CCc2c(C)nc3cc(O)nn3c2C)cn1	73.91%	
Cc1cc(S(=O)(=O)N(CC(N)=O)CC(C)C)ccc1Br		1.83%
CCC1(CO)CCCN(Cc2nccn2Cc2ccccc2)C1 (stereo not given)	-5.033%	
Cl.O=c1c2sccc2nc2n1CCN(Cc1ccc(F)c(F)c1)CC2		15.73%
Cc1cc(CNC(=O)c2cc(NC(=O)C(C)C)ccc2Cl)no1		-13.13%
COc1cccc(CN2CCCCC2c2n[nH]cc2-c2cc(C)no2)c1.Cl (stereo not given)		52.03%
O=C(N1CCCC1)N1C[C@H]2CCC[C@@]2(COCc2ccccn2)C1.O=C(O)C(F)(F)F		8.939%
O=C(CC1CCCC1)N1CCn2cc(Cn3cccn3)nc2C1.O=C(O)C(F)(F)F		-840.1%
CN(C)C[C@@H]1C[C@@H]2CN(Cc3nccn3C)CC[C@@H]2N1CC1CC1		-12.03%
Cc1cc(-c2cnc(NCc3cccnc3)nc2C(C)(C)C)on1	25.28%	
c1ncc2c(n1)CN(c1ncnc3[nH]ccc13)CC2	-32.45%	
CN(C)C(=O)COC[C@]12COC[C@H]1CN(Cc1ccccc1)C2.O=C(O)C(F)(F)F		-79.79%

Compound	Percent Effect (30 µM, 30.03 µM)	Percent Effect (30.3 µM, […])
COc1ccc(CN2CCC3(CC2)CCN(CC(C)C)C3=O)cc1.O=C(O)C(F)(F)F		0.8917%
CSc1nccc(N2CCCC(c3nccn3C(C)C)C2)n1 (stereo not given)	-62.98%	
CC(C)CN(Cc1nc2c(cnn2C)c(=O)[nH]1)CC(C)C		3.745%
FC1(F)CCN(Cc2ccccn2)CC12CCN(c1ncccn1)C2.O=C(O)C(F)(F)F (stereo not given)		-64.14%
COc1ccc(N2CCN(C(=O)[C@H]3[C@@H]4CNC[C@@H]43)CC2(C)C)cc1	-58.92%	
COc1ccc2c(c1)CN(c1cc(N3CCCC3CO)ncn1)CC2 (stereo not given)		27.38%
N#Cc1ccc(N2CCCC3(CCN(c4cccnc4)CC3)C2)cc1.O=C(O)C(F)(F)F		65.08%
CC(C)N1CCN(C(=O)c2csc3nc(-c4ccc(Cl)cc4)cn23)CC1	-14.99%	
CC(C)N(C)Cc1cnc2n1CCN(C(=O)Cc1ccsc1)C2.O=C(O)C(F)(F)F	-22.47%	
Cc1cc(-c2cnc(NCc3cccnc3)nc2C(C)C)on1	23.42%	
CC(C)C(=O)N1CCCC2(C1)CN(c1nncs1)CCO2.O=C(O)C(F)(F)F (stereo not given)		-91.97%
Cc1cccc(CNCC2COC3(CCCCC3)O2)c1C (stereo not given)	-30.8%	
COc1cccc(Cn2c(C3CCNCC3)cc3cccnc32)c1.Cl		94.63%
COCCN1CC[C@@H]2CN(Cc3nccn3C)C[C@@H]2C1.O=C(O)C(F)(F)F.O=C(O)C(F)(F)F	27.97%	
CC(C)c1nnc2ccc(N3CCC(C(=O)Nc4nccs4)CC3)nn12	61.33%	
CSCCC(NC(N)=O)C(=O)NCc1c(C)nn(-c2ccccc2)c1C (stereo not given)	-20.96%	
CC(=O)N1CCC[C@@H](NCc2c[nH]c3ccccc23)[C@@H]1c1ccc(C)s1.Cl		-17.97%
O=C(NCc1ccnc(C2CCCOC2)n1)c1cccs1 (stereo not given)		-2.313%
CC(C)(C)c1cc(CN2C[C@H]3CC[C@@H]2CN(Cc2cscn2)C3)n[nH]1	14.03%	
CNCC(=O)N1CCCC1c1cncc(Oc2ccc(F)cc2)n1.Cl (stereo not given)		-5.938%
CC(C)c1nccn1CCCNC(=O)c1ccc(-c2cn[nH]c2)nc1	3.874%	
Cn1cccc1C(O)CNS(=O)(=O)c1ccccc1Br (stereo not given)		101.8%
COc1cccc(-c2noc(C3CCN(Cc4ccccc4F)C3)n2)c1.Cl (stereo not given)		-18.78%
CN(c1ccc(C(=O)NCCCN2CCCCC2)c(Cl)c1)S(C)(=O)=O	-14.39%	
COc1ccnc(N2CCc3ccc(OC(F)F)cc3C2)n1		7.96%
